Measured values taken from article PMC5836133, “The intracellular immune receptor Rx1 regulates the DNA-binding activity of a Golden2-like transcription factor”.
Whole data set: some 16,000 sequences, median “e-score” near -0.044, cut for the highest 2% near 0.38. Many of the other results were omitted from the sample, so the highest values are more common in it than they were.

Biological target: T1, GST-NbGlk1(82-244) (Nicotiana benthamiana)
T1 chain: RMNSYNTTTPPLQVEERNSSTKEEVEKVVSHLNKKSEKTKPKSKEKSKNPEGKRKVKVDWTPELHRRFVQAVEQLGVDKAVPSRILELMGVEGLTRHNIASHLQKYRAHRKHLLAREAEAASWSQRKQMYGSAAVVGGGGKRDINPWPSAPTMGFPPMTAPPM
Assay: protein-binding microarray; NbGlk1 is a Golden2-like transcription factor of Nicotiana benthamiana; high values mean tight binding
Settings: protein: recombinant; tags: GST (pTH6838); dsDNA, one strand shown

Sequence | binding signal [E-score]
AATCCGCG | 0.396 ± 0.0375
AATCTCGC | 0.411 ± 0.0281
ATCTTTTG | 0.24 ± 0.0872
ATATCAAA | 0.228 ± 0.00678
AAGGATTC | 0.3738 ± 0.00237
CAATCAGG | 0.294 ± 0.0424
ATATTGGA | 0.241 ± 0.0475
AAATAATA | 0.227 ± 0.0112
ATATAATC | 0.297 ± 0.00596
AGGATCCT | 0.307 ± 0.0236
ATTTCACA | 0.304 ± 0.0596
AATCGGGT | 0.272 ± 0.0576
ATAAGATA | 0.301 ± 0.0184
CAAGATTA | 0.314 ± 0.00322
CAAATCTA | 0.412 ± 0.0148
ACAGAATA | 0.257 ± 0.0299
ATTCCCTG | 0.323 ± 0.0549
AGAATCCT | 0.439 ± 0.00609
AATACGAT | 0.294 ± 0.0273
ATATCAAT | 0.281 ± 0.00703
AAATTTGC | 0.224 ± 0.0355
AGATCTTC | 0.428 ± 0.0156
AAATCAGG | 0.365 ± 0.0118
CAGATATC | 0.4684 ± 0.00421

Sequence | binding signal [E-score]
ACACAATC | 0.39 ± 0.0203
AATCGCAA | 0.359 ± 0.0518
ATTTCGAA | 0.316 ± 0.0613
AAATCGTT | 0.248 ± 0.085
ATCTCGCC | 0.314 ± 0.0254
AAGCAATC | 0.386 ± 0.0251
AATCTGTG | 0.411 ± 0.0099
CAGATCGG | 0.215 ± 0.0844
AATCTGGG | 0.428 ± 0.0442
AAATATGC | 0.234 ± 0.0807
ATCCGGAA | 0.332 ± 0.0273
AAGATATT | 0.393 ± 0.0518
ACAATCTG | 0.404 ± 0.0106
AAATCATG | 0.332 ± 0.0128
AGATCGCG | 0.464 ± 0.00467
ACGAAATA | 0.246 ± 0.0511
AATGATTC | 0.22 ± 0.0193
ATTGAAAA | 0.214 ± 0.0168
AAGGGGAT | 0.203 ± 0.0242
ACAAATAA | 0.23 ± 0.0836
ATATCATG | 0.373 ± 0.00698
ATCCGCGG | 0.28 ± 0.0747
AATCCTCG | 0.345 ± 0.0473
AAGTAGAT | 0.216 ± 0.0697

Sequence | binding signal [E-score]
AGATTGCT | 0.426 ± 0.00629
CAAGAATC | 0.3851 ± 0.0038
AACAATCT | 0.244 ± 0.0358
AATCCTTG | 0.336 ± 0.0164
AGATTTGC | 0.4695 ± 0.00449
ATTTCCCA | 0.329 ± 0.00415
ATCTTCAA | 0.303 ± 0.0183
AATCTGGT | 0.443 ± 0.0103
ATTGCATG | 0.221 ± 0.0421
AAATGGAT | 0.235 ± 0.0673
AACGTAAT | 0.361 ± 0.0152
ATTCCGCA | 0.238 ± 0.0649
ATATTACA | 0.281 ± 0.0562
ACGTATCG | 0.2234 ± 0.00122
ATTCTCAC | 0.299 ± 0.0167
AATATCAT | 0.282 ± 0.0333
CAATCTCC | 0.349 ± 0.0541
AAATTTAT | 0.22 ± 0.0544
AGGATTTC | 0.469 ± 0.0121
AATTTTAG | 0.222 ± 0.0121
ATCATGAA | 0.215 ± 0.0159
AATATTCC | 0.341 ± 0.0191
ATCTCCTC | 0.296 ± 0.0162
AAAAAAAT | 0.286 ± 0.0488

Sequence | binding signal [E-score]
AATGGATA | 0.3 ± 0.0974
AGATTTAA | 0.269 ± 0.0136
ATCCGCAT | 0.272 ± 0.0412
ATTCAGGA | 0.206 ± 0.0808
AATCAAGT | 0.233 ± 0.1
AAATTCGG | 0.227 ± 0.0723
AAAATACG | 0.286 ± 0.0671
AATCTTAT | 0.377 ± 0.038
AGATCCCC | 0.378 ± 0.0125
ATATGCTA | 0.224 ± 0.0529
ATCATGAT | 0.205 ± 0.00494
AGGAATCA | 0.32 ± 0.0361
AAATCACC | 0.333 ± 0.00843
AGATTATC | 0.398 ± 0.0119
ATCTAATC | 0.331 ± 0.07
ATCTCCCC | 0.301 ± 0.0229
ATCCGGCA | 0.253 ± 0.0503
ACAAAATC | 0.4578 ± 0.00327
ATCATAAA | 0.232 ± 0.00949
ATCCCCAA | 0.276 ± 0.0488
CAAAATCA | 0.314 ± 0.00439
ATGGAAAT | 0.335 ± 0.0407
ATCCGCCA | 0.254 ± 0.0406
ATCACAGA | 0.217 ± 0.141

Sequence | binding signal [E-score]
CAAAATAC | 0.244 ± 0.00367
AATTAGAT | 0.224 ± 0.00637
ACCAAAGA | 0.208 ± 0.134
ATCAGAAA | 0.272 ± 0.108
ATCGGATA | 0.33 ± 0.0178
ATCTCAGC | 0.22 ± 0.0276
CAAATCGA | 0.28 ± 0.0483
ATCTCGCA | 0.324 ± 0.0204
ATGCAATC | 0.4516 ± 0.0024
AAGATCCC | 0.333 ± 0.0797
AGTATCCG | 0.328 ± 0.0412
AGGATTAT | 0.31 ± 0.0692
ATATTAGA | 0.212 ± 0.0145
ATTATTAA | 0.205 ± 0.0755
ACATAGAT | 0.223 ± 0.0149
AGATATGA | 0.318 ± 0.00331
CAATCTGC | 0.305 ± 0.0551
CAATCTAG | 0.3742 ± 0.000815
ATTCCATG | 0.229 ± 0.0434
ATATTGCA | 0.225 ± 0.111
AATCCTCC | 0.375 ± 0.00794
AAAATATG | 0.218 ± 0.038
AGATATTG | 0.375 ± 0.0495
ACAGTATA | 0.203 ± 0.12

Sequence | binding signal [E-score]
AGTATCTA | 0.305 ± 0.0244
AGATCGGG | 0.239 ± 0.0369
ATCTTTAG | 0.26 ± 0.0391
AATCCTCA | 0.376 ± 0.0245
AAGGATCT | 0.335 ± 0.00404
AGAAAAAT | 0.252 ± 0.0352
AATATCGG | 0.371 ± 0.0225
AGATTTAC | 0.349 ± 0.00929
ATTTCTCC | 0.242 ± 0.0333
AAGATCTA | 0.356 ± 0.00732
ATCTAAAA | 0.244 ± 0.06
ATCCTCCG | 0.257 ± 0.0282
ATATCAGA | 0.343 ± 0.0575
ATATCGCA | 0.355 ± 0.0163
CAAAATAA | 0.205 ± 0.0749
ACGATCCT | 0.272 ± 0.0244
AATAAAAT | 0.285 ± 0.0273
AGGATCTG | 0.337 ± 0.025
ATTATAAG | 0.253 ± 0.0219
ACAGAATC | 0.45398 ± 0.00026
ATGGATTC | 0.425 ± 0.0111
AAATCGTA | 0.373 ± 0.0227
AAGATCAC | 0.225 ± 0.0928
ACTGAATA | 0.204 ± 0.00699

Sequence | binding signal [E-score]
AATCTTGC | 0.3479 ± 0.00119
AGATCCCA | 0.219 ± 0.0112
ATAGGAAT | 0.275 ± 0.0501
CAGATTCG | 0.438 ± 0.0122
ACAAGATC | 0.2947 ± 0.00243
ATTCCTTA | 0.228 ± 0.0221
CAAATATC | 0.375 ± 0.0172
AGAATCTC | 0.469 ± 0.0125
ACGAATCA | 0.247 ± 0.0177
ATTCGGTA | 0.241 ± 0.0544
ATATCGAA | 0.272 ± 0.135
ATTTCAGA | 0.265 ± 0.0287
AGTATTTG | 0.208 ± 0.054
AGAATCTG | 0.4793 ± 0.00413
AGAGATTG | 0.325 ± 0.048
ATATCGTA | 0.364 ± 0.049
ATATCCAC | 0.393
AATTTAAA | 0.226 ± 0.0725
ACGGAATA | 0.264 ± 0.0173
AATCTAAA | 0.403 ± 0.0351
AATTTAGA | 0.251 ± 0.0537
ATCACGTA | 0.257 ± 0.0112
AAATATGG | 0.272 ± 0.0577
AGATACCG | 0.364 ± 0.0644

Sequence | binding signal [E-score]
ATATTCCC | 0.393 ± 0.0225
AGATCGCA | 0.396 ± 0.016
AGGATCTC | 0.402 ± 0.0113
ATAATCCG | 0.337 ± 0.0347
ATTTTCGA | 0.266 ± 0.0802
AATCTCAC | 0.394 ± 0.0342
AATCACGC | 0.256
ATCCTGGA | 0.296 ± 0.0334
AATCGTTG | 0.203 ± 0.0845
ACGTAATA | 0.285 ± 0.0122
ATATTGAT | 0.248 ± 0.0795
ATAGCGAT | 0.247 ± 0.0104
AATTTTGG | 0.25 ± 0.0182
AGATATCT | 0.48 ± 0.00495
AATCTTGT | 0.397 ± 0.0291
AGCAAATA | 0.221 ± 0.0663
AGATATCC | 0.47954 ± 0.00034
AATCTTTG | 0.378 ± 0.0158
ATTTGGTG | 0.213 ± 0.0582
AGGGAGAT | 0.281 ± 0.00745
AAAATCAC | 0.36 ± 0.0307
AATCGTGG | 0.286 ± 0.072
ATTCTCAG | 0.32 ± 0.0298
AATTTCCG | 0.257 ± 0.00588

Sequence | binding signal [E-score]
CAGATTTA | 0.276 ± 0.0107
AATCGAGA | 0.293 ± 0.0295
AGGATTAC | 0.449 ± 0.00837
AATCAGGG | 0.313 ± 0.0785
ATCGCCAC | 0.22 ± 0.062
ATAATCGC | 0.207 ± 0.0834
ATTCACAA | 0.218 ± 0.0225
AAATCTGT | 0.446 ± 0.00579
ATTTTCCA | 0.294 ± 0.00656
ATTTTCAC | 0.34 ± 0.0212
AGATACGC | 0.422 ± 0.0238
ATATTTGC | 0.338 ± 0.0673
ACTGAGAT | 0.247 ± 0.0201
CAGATCCC | 0.266 ± 0.0242
ATTTCGTA | 0.399 ± 0.0199
ATAATTTC | 0.227 ± 0.0306
AATAATCT | 0.276 ± 0.0304
ATCGTCAA | 0.231 ± 0.0882
ATTCCACG | 0.222 ± 0.06
CAGAATCA | 0.373 ± 0.00814
AAGAATCC | 0.455 ± 0.016
ATATTGCC | 0.249 ± 0.0822
AATCTAGT | 0.421 ± 0.0336
AAATATAT | 0.326 ± 0.0239

Sequence | binding signal [E-score]
ATTTGTAA | 0.266 ± 0.0497
ATTCTCGG | 0.229 ± 0.0773
ATGAAAAT | 0.321 ± 0.0714
ATCTCATG | 0.3181 ± 0.000641
ATCTCTCG | 0.231 ± 0.0608
CACGATTC | 0.3711 ± 0.000458
AATCTCGT | 0.436 ± 0.0316
AAATATCG | 0.375 ± 0.0121
AGGAGAAT | 0.267 ± 0.0583
AATATATT | 0.285 ± 0.0974
AATCATCG | 0.225 ± 0.0433
AAATCGCA | 0.3786 ± 0.00224
AAATCCAT | 0.422 ± 0.0113
ATCCGCAG | 0.223 ± 0.00544
ATATCGCC | 0.333 ± 0.0165
AGCGCGAT | 0.325 ± 0.0563
